In the supplement of paper PMC4894684:
Counter-ions that a name gives are not always drawn. ± gives the standard deviation of the averaged measurements.

Test system: Toxoplasma gondii RH (in HFF)
Test: parasite growth relative to the screen mean (all compounds = 100%); higher = less inhibition of parasite growth
Conditions: 5 µM; 72 h; oxygen 21 %
How it was run: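 Values give growth relative to the screen mean. The screen mean (all compounds) is set at 100%, and two screens were averaged. Compounds at 5 µM final were placed on confluent human foreskin fibroblasts, which were infected within 2 h with RH β-Gal–GFP Toxoplasma (MOI 1:5) and kept 72 h at 21% O2 before a CPRG β-Gal readout against in-plate standard curves.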

Compared with `O=C1C(Cl)=C(NCCN2CCOCC2)C(=O)c2ncccc21`, `COc1cc(N)c(Cl)cc1C(=O)CCC1CCN(CCNS(C)(=O)=O)CC1` is higher in parasite growth: 25.7 ± 24% for the first, 74.1 ± 2.4% for the second.

`Oc1cc2c(cc1O)C(c1ccccc1)CNCC2` (centres undefined) and `N=C(CC(O)COc1ccccc1-c1ccccc1)N1CCCCC1` (centres undefined) are within error of each other in parasite growth: 162 ± 47% for the first, 95.8 ± 34% for the second.

Compared with `CCN(c1ccccc1)c1cc(=NC)n(C)c(C)n1`, `Nc1nc2c(ccc3ccccc32)s1` is higher in parasite growth: 59 ± 11% for the first, 158 ± 11% for the second.

`Cn1ccc2cc(NC(=O)Nc3cccnc3)ccc21` and `CSc1cc2c(cc1C(F)(F)F)N(C(=O)Nc1cccnc1)CC2` are within error of each other in parasite growth: 129 ± 6.5% for the first, 122 ± 30% for the second.

Compared with `Cc1noc(NS(=O)(=O)c2cccc3c(N(C)C)cccc23)c1C`, `COc1ccc(NS(=O)(=O)c2ccc(I)cc2)cc1N1CCN(C)CC1` is higher in parasite growth: 59.8 ± 11% for the first, 122 ± 17% for the second.

First: O=[N+]([O-])c1cccc2cn[nH]c12 [7-Nitroindazole]
Second: CC1=Nc2ccc(Cl)cc2S(=O)(=O)N1 [Diazoxide]
The parasite growth of the first is higher: 124.7 ± 0.72% for the first, 77.6 ± 16% for the second.

`O=C(O)c1cccnc1C(=O)O` [Quinolinic acid] and `C[C@](N)(Cc1ccc(O)c(O)c1)C(=O)O` [L-(-)- α-Methyldopa] are within error of each other in parasite growth: 125 ± 12% for the first, 146 ± 39% for the second.

`CCCCc1nn(-c2ccccc2C(F)(F)F)c(=O)n1Cc1ccc(-c2ccccc2S(=O)(=O)NC(=O)c2sccc2C)cc1` and `CCOC(=O)[C@H](CCc1ccccc1)N[C@H]1CCc2ccccc2N(CC(=O)O)C1=O` [Benazepril hydrochloride] are within error of each other in parasite growth: 137 ± 20% for the first, 140 ± 36% for the second.

First: CCCCNC(=O)[C@@H]1Cc2ccccc2N1C(=O)[C@@H](N)CC [Butabindide oxalate]
Second: CCCCNc1c(C(=O)OCC)c(C)nc2c1cnn2CC [Tracazolate hydrochloride]
The parasite growth of the first is higher: 130 ± 7.7% for the first, 109 ± 5.9% for the second.

First: COc1nccc(-c2c(-c3ccc(F)cc3)ncn2C2CCC(O)CC2)n1 (centres undefined)
Second: Cc1c(C(=O)NN2CCOCC2)nn(-c2ccc(Cl)cc2Cl)c1-c1ccc(I)cc1
The parasite growth of the first is lower: less than 0% for the first, 88.1 ± 20% for the second.

`O=C(O)c1cc(=O)c2c(Cl)cc(Cl)cc2[nH]1` [5,7-Dichlorokynurenic acid] and `CN1CCN(C(=O)c2nc3ccc(Cl)cc3[nH]2)CC1` are within error of each other in parasite growth: 136 ± 26% for the first, 133 ± 14% for the second.

First: COc1[nH]c2ccc(F)cc2c1C(=O)OCC1CCN(CCNS(C)(=O)=O)CC1.NS(=O)(=O)O
Second: CS(=O)(=O)c1ccc(Cn2c3c(c4cc(F)cc(F)c42)CCCC3CC(=O)O)cc1 (centres undefined)
The parasite growth of the first is lower: 80.2 ± 32% for the first, 120 ± 6.7% for the second.

`CCc1cc(Cl)c(OC)c(C(=O)NC[C@@H]2CCCN2CC)c1O` [Eticlopride hydrochloride] and `CCN1CCC[C@H]1CNC(=O)c1c(OC)ccc(Br)c1OC` [Remoxipride hydrochloride] are within error of each other in parasite growth: 106 ± 11% for the first, 113 ± 3.8% for the second.

`NCC(O)(CS(=O)(=O)O)c1ccc(Cl)cc1` (centres undefined) [2-Hydroxysaclofen] and `NC(N)=Nc1ccc(Cl)cc1` [4-Chlorophenylguanidine hydrochloride] are within error of each other in parasite growth: 132 ± 20% for the first, 125 ± 3.5% for the second.

`CC(=Cc1ccc(C(=O)O)cc1)c1ccc2c(c1)C(C)(C)CCC2(C)C` and `Oc1ccc(/C=C/c2cc(O)cc(O)c2)cc1` [Resveratrol] are within error of each other in parasite growth: 120 ± 27% for the first, 112 ± 56% for the second.

Compared with `Cc1c[nH]c(=O)n(CCCN2CCN(c3ccccc3OCC(F)(F)F)CC2)c1=O`, `CN1CCN(CCc2ccc(Cl)c(Cl)c2)CC1` [BD 1063 dihydrochloride] is lower in parasite growth: 116 ± 6.9% for the first, 50.9 ± 5.6% for the second.

`CN(C)CCC=C1c2ccccc2COc2ccccc21` [Doxepin hydrochloride] and `CCC1(c2ccccc2)C(=O)NCNC1=O` [Primidone] are within error of each other in parasite growth: 159 ± 36% for the first, 113 ± 18% for the second.

`Nc1nc(N)nc(-c2cc(Cl)ccc2Cl)n1` [Irsogladine maleate] and `CCc1cc(C(C)=O)c(O)cc1OCCCCCC(C)(C)c1nn[nH]n1` are within error of each other in parasite growth: 127 ± 27% for the first, 111 ± 4.1% for the second.

Going from `C=CCn1c(=O)n([C@@H]2O[C@H](CO)[C@@H](O)[C@H]2O)c2nc(N)[nH]c(=O)c21` to `CCCc1c(OCCCOc2ccc(OCC(=O)O)cc2)ccc(C(C)=O)c1O`, the parasite growth rises from 116 ± 8.2% to 135 ± 1.4%.

For `CC1OC2(CS1)CN1CCC2CC1` (centres undefined) [Cevimeline hydrochloride], the parasite growth was 148 ± 82%.
